Laboratory results reported in the supplement of paper PMC7393113.
Counter-ions that a name gives are not always drawn. ± gives the standard deviation of the averaged measurements.

Tested on: iBMDM (immortalised mouse bone-marrow-derived macrophages), LPS-stimulated
Assay: mitochondrial superoxide (MitoSOX fluorescence) fold increase over unstimulated control; higher = more LPS-induced mitochondrial ROS (less inhibition)
Conditions: inhibitor concentration: 500 nM; LPS: 100 ng/ml; time after LPS: 4 h
Method in brief: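 Values are fold induction of mitochondrial superoxide relative to untreated macrophages, as a mean of replicates. Immortalised mouse bone-marrow-derived macrophages, seeded in triplicate in black 96-well plates, spent 20 h in phenol-red-free 1% FCS/DMEM before a 30 min pretreatment with kinase inhibitors (500 nM). After 10 min loading with 1 μM MitoSox, cells received LPS (100 ng/ml), and fluorescence (510/580 nm) was measured every 60 min for 4 h.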

`Cc1c(NC(=O)OC[C@@H]2COCCN2)cn2ncnc(Nc3ccc4c(cnn4Cc4cccc(F)c4)c3)c12` and `CN(C)C/C=C/C(=O)Nc1cc2c(Nc3ccc(F)c(Cl)c3)ncnc2cc1O[C@H]1CCOC1` [Afatinib (BIBW2992)] are within error of each other in mitochondrial superoxide: 1.9 ± 0.045 for the first, 1.77 ± 0.11 for the second.

Going from `O=c1c(O)c(-c2ccc(O)c(O)c2)oc2cc(O)cc(O)c12` [Quercetin] to `Oc1cc(O)cc(/C=C/c2ccc(O)c(O)c2)c1` [Piceatannol], the mitochondrial superoxide falls from 1.43 ± 0.063 to 1.23 ± 0.041.

Going from `O=S(=O)(c1cccc2cnccc12)N1CCCNCC1` [Fasudil (HA-1077) HCl] to `Cc1cc(Nc2ncc(Cl)c(Nc3ccccc3S(=O)(=O)C(C)C)n2)c(OC(C)C)cc1C1CCNCC1`, the mitochondrial superoxide rises from 1.31 ± 0.029 to 1.39 ± 0.024.

Compared with `NC(=O)c1ncn([C@@H]2O[C@H](CO)[C@@H](O)[C@H]2O)c1N` [Acadesine], `Cn1cnc2c(F)c(Nc3ccc(Br)cc3Cl)c(C(=O)NOCCO)cc21` [Selumetinib (AZD6244)] is higher in mitochondrial superoxide: 1.36 ± 0.027 for the first, 1.61 ± 0.081 for the second.

`CN1CCC(CNc2ccc3ncc(-c4cccc(OC(F)(F)F)c4)n3n2)CC1` [SGI-1776 free base] and `C[C@@H](Oc1cc(-n2cnc3ccc(CN4CCN(C)CC4)cc32)sc1C(N)=O)c1ccccc1C(F)(F)F` are within error of each other in mitochondrial superoxide: 1.33 ± 0.071 for the first, 1.35 ± 0.048 for the second.

First: COc1cc(Nc2c(C#N)cnc3cc(OCCCN4CCN(C)CC4)c(OC)cc23)c(Cl)cc1Cl [Bosutinib (SKI-606)]
Second: COc1cc2ncnc(Nc3ccc(O)c(Br)c3)c2cc1OC
The mitochondrial superoxide of the first is higher: 1.81 ± 0.04 for the first, 1.07 ± 0.12 for the second.

First: COc1cc2ncnc(Nc3ccc(F)c(Cl)c3)c2cc1NC(=O)/C=C/CN1CCCCC1
Second: CS(=O)(=O)CCNCc1ccc(-c2ccc3ncnc(Nc4ccc(OCc5cccc(F)c5)c(Cl)c4)c3c2)o1
The mitochondrial superoxide of the first is lower: 1.57 ± 0.069 for the first, 1.89 ± 0.18 for the second.

`CS(=O)(=O)N1CCc2c(-c3cnc(N)nc3)nc(N3CCOCC3)nc21` and `O=c1cc(N2CCOCC2)oc2c(-c3ccccc3)cccc12` are within error of each other in mitochondrial superoxide: 1.55 ± 0.025 for the first, 1.52 ± 0.035 for the second.

Going from `CCc1ccc(/C=C2/SC(=S)NC2=O)cc1` to `O=C1NC(=O)C(c2ccccc2[N+](=O)[O-])=C1Nc1ccc(O)c(Cl)c1`, the mitochondrial superoxide rises from 1.36 ± 0.0082 to 1.63 ± 0.063.

First: Cc1ccc(C(=O)Nc2ccc(CN3CCN(C)CC3)c(C(F)(F)F)c2)cc1C#Cc1cnc2[nH]ncc2c1
Second: C=CC(=O)Nc1cccc(Sc2nc(Nc3ccc(N4CCN(C)CC4)cc3)ncc2Cl)c1
The mitochondrial superoxide of the first is higher: 1.75 ± 0.062 for the first, 1.26 ± 0.032 for the second.

`CCC[C@H](NC(=O)/C(C#N)=C/c1cccc(Br)n1)c1ccccc1` [Degrasyn (WP1130)] and `N#CC(=C(/N)Sc1ccccc1N)/C(C#N)=C(\N)Sc1ccccc1N` are within error of each other in mitochondrial superoxide: 1.48 ± 0.038 for the first, 1.45 ± 0.047 for the second.

First: CC(C)n1nc(-c2ccc3oc(N)nc3c2)c2c(N)ncnc21
Second: CC(C)(C)n1nc(-c2ccc(Cl)cc2)c2c(N)ncnc21
The mitochondrial superoxide of the first is higher: 1.78 ± 0.051 for the first, 1.31 ± 0.079 for the second.

Compared with `CNC(=O)c1nn(C)c2c1C(C)(C)Cc1cnc(Nc3ccc(N4CCN(C)CC4)cc3)nc1-2`, `Cc1cc(Nc2cc(N3CCN(C)CC3)nc(/C=C/c3ccccc3)n2)n[nH]1` is lower in mitochondrial superoxide: 1.64 ± 0.064 for the first, 1.32 ± 0.03 for the second.

`Cc1ccc(Nc2nccc(N(C)c3ccc4c(C)n(C)nc4c3)n2)cc1S(N)(=O)=O` and `Cc1cc(Nc2ncnc3ccc(-c4ccc(CNCCS(C)(=O)=O)o4)cc23)ccc1Oc1ccn2ncnc2c1` [HER2-Inhibitor-1] are within error of each other in mitochondrial superoxide: 1.65 ± 0.11 for the first, 1.57 ± 0.063 for the second.

First: COc1cccc2cc(-c3nc([C@H]4CC[C@H](C(=O)O)CC4)n4ncnc(N)c34)[nH]c12
Second: COc1cc(N2CCC(N)CC2)ccc1Nc1ncc(Cl)c(-c2c[nH]c3ccccc23)n1
The mitochondrial superoxide of the first is higher: 1.52 ± 0.017 for the first, 1.36 ± 0.057 for the second.

First: Nc1cccc(-c2cc3c(Oc4cccc(O)c4)ncnc3[nH]2)c1
Second: Nc1ncnc2c1c(-c1cccc(OCc3ccccc3)c1)cn2C1CC(CN2CCC2)C1 (configuration not stated)
The mitochondrial superoxide of the first is lower: 1.25 ± 0.03 for the first, 1.63 ± 0.029 for the second.

Compared with `O=c1ncn2nc(Sc3ccc(F)cc3F)ccc2c1-c1c(Cl)cccc1Cl`, `O=C1C(c2c(O)[nH]c3ccccc23)=Nc2ccccc21` [Indirubin] is higher in mitochondrial superoxide: 1.28 ± 0.037 for the first, 1.42 ± 0.048 for the second.

`CS(=O)(=O)c1ccc(-c2cnc(N)c(C(=O)Nc3ccccc3)n2)cc1` and `CNC(=O)c1cc(Oc2ccc(NC(=O)Nc3cc(C(C)(C)C)nn3-c3ccc4ncccc4c3)c(F)c2)ccn1` [DCC-2036 (Rebastinib)] are the same in mitochondrial superoxide: 1.6 ± 0.078 for the first, 1.6 ± 0.03 for the second.

`N#Cc1ccc2[nH]c(O)c(-c3ccc(CN4CCOCC4)cn3)c2c1` gave a mitochondrial superoxide of 1.38 ± 0.045.
